In PubChem BioAssay (NCI):
Compounds without any hit were thinned out: in the full panel of roughly 83,000, 20% have a hit.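 Growth was measured after 48 h exposure to one concentration of compound in 96-well plates. Values under 10 count as active.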 A number with no mark means an inactive call. Calls of active or inactive are those of the source.

The molecules below were run on MDA-MB-468 breast (assay: NCI-60 one-dose screen, 48 h (100 = growth as untreated, 0 = no growth, -100 = all killed)). Conditions: 10 µM unless noted.

Row | SMILES | growth
1 | N#CC1=C(N)Oc2c(ccc3ccccc23)C1c1ccccc1Cl (stereo not given) | 8.77% (active)
2 | COc1ccc(/C=C2\CCc3ccccc3C2=O)cc1 | 76.7%
3 | CCOC(=O)/C(=C/c1ccccc1)C(=O)c1ccccc1 | 85.6%
4 | NC(N)=N/N=C/c1cccc(Cl)c1Cl | 18.1%
5 | CC(=O)OCCCCN1C=C/C(=C\C(=O)n2ccc3ccccc32)c2ccccc21 | 98.4%
6 | COC(=O)[C@]12CC[C@@H](C)[C@H](C)[C@@H]1C1=CC[C@@H]3[C@@]4(C)C[C@@H](O)[C@H](O)[C@@](C)(CO)C4=CC[C@@]3(C)[C@]1(C)CC2 | -66.4% (active)
7 | CC/C=C\CCC/C=C1/C(=O)C=C[C@@H]1C/C=C\CCCC(=O)OC | 68.7%
8 | Oc1c(CN2CCC(N3CCOCC3)CC2)cc(Cc2cc(CN3CCC(N4CCOCC4)CC3)c(O)c3ncccc23)c2cccnc12 | 9.12% (active)
9 | CN1CCC(OC2c3ccccc3CCc3ccccc32)CC1 | 89.6%
10 | COc1ccc2c(C3=C(c4c[nH]c5ccccc45)C(=O)N(O)C3=O)coc2c1 | 88.6%
11 | Cc1ccc(CNS(=O)(=O)/N=C2\NC(=O)NC2=C(Cl)Cl)cc1 | 1.67% (active)
12 | CC[C@H](Nc1ncnc2nc[nH]c12)c1nc2cccc(F)c2c(=O)n1-c1ccccc1 | 3.98% (active)
13 | O=C1c2ccccc2C(c2ccccc2)C1c1ccccc1 (stereo not given) | 71.4%
14 | Nc1nc(N)c2nc3c(nc2n1)CCCCCCCCCC3 | 58.1%
15 | COc1ccc(/C(C)=C(\c2ccc(Cl)cc2)c2ccc(OCCN3CCCCCC3)cc2)cc1F | 35.3%
16 | CCc1ccc(Nc2cc(C)c3ccc(O)cc3n2)cc1 | -11.2% (active)
17 | CCc1ccc(C2=C(O)C(=O)C(c3ccc(CC)cc3)=C(O)C2=O)cc1 | -2.72% (active)
18 | COc1cc(C(=O)/C=C/c2cc(-c3ccc4c(c3)OCO4)n[nH]2)cc(OC)c1OC | 29.1%
19 | COc1ccc(-c2nc(N3CCN(C(=O)C4CCCCC4)CC3)c3c4c(sc3n2)CCCC4)cc1 | -17.4% (active)
20 | COc1cc2nc(N3CCCC3)nc(NCCc3ccccc3)c2cc1OC | 6.66% (active)

Row | SMILES | growth
21 | CCOC(=O)/C(F)=C/C1CC1CCc1cccc(C(F)(F)F)c1 (stereo not given) | 109%
22 | CN(C)C1CCC(NC2=CC(=O)C=CC2=O)CC1 (stereo not given) | 105%
23 | CC(=O)c1ccc(NC(=O)COc2ccc(C3SCC(=O)N3c3ccc(Br)cc3)cc2)cc1 (stereo not given) | 92%
24 | O=Cc1ccc(Cl)c(Cl)c1 | 119%
25 | C[C@@H](Oc1cc(-c2cnn(C3CC4(CCCNC4)C3)c2)cnc1N)c1c(Cl)ccc(F)c1Cl (stereo not given in full) | -39.3% (active)
26 | CCOC(=O)CCN(CC(C)C)C(=S)Nc1ccccc1 | 104%
27 | O=C1/C(=C/c2cc(F)cc(F)c2)Cc2cc3c(cc21)OCO3 | 8.61% (active)
28 | COc1ccc(/C=C(\C#N)n2nnc3ccccc32)cc1 | 4.67% (active)
29 | CCCCCCCCCC(=O)Oc1ccc(/C(=C(/C)c2ccccc2)c2ccc(OCCN3CCCC3)cc2)cc1 | -29.4% (active)
30 | O=C(O)c1cn(C2CC2)c2cc(N3CCN(S(=O)(=O)c4ccc(Cl)c(Cl)c4)CC3)c(F)cc2c1=O | -10.6% (active)
31 | CCOC(=O)/C(=C\c1ccc2ccccc2c1)P(=O)(OCC)OCC | -13.1% (active)
32 | C=C(C)C(C(=O)OCC)(C(=O)OCC)C(C)C | 109%
33 | CCC(=O)NC1=C(Cl)C(=O)C(NC(=O)CC)=C(Cl)C1=O | -69.8% (active)
34 | COc1ccc(-c2ccc(-c3ccc(C(=N)N)nc3)s2)cc1Cl | -51.8% (active)
35 | O=C(OCc1ccc2c(Cl)cc(Cl)c(O)c2n1)N1CCNCC1 | 33.6%
36 | COc1cc(NS(C)(=O)=O)ccc1Cc1c2ccccc2nc2ccccc12 | -14.1% (active)
37 | Cc1cccc(C)c1N=c1oc2ccc(Cl)cc2nc1-c1ccccc1O | 94.8%
38 | O=C(/C=C/c1ccc([N+](=O)[O-])o1)NNC(=O)c1cc2ccccc2cc1O | 6.09% (active)
39 | COc1ccc(NC(=O)c2sc3nc(-c4cnccn4)cc(-c4cccs4)c3c2N)cc1 | 89%
40 | O[C@H]1CO[C@H]2[C@@H]1OC[C@@H]2Oc1ccc(Nc2nc(Nc3ccc(F)c(Cl)c3)ncc2F)cc1Cl | 97.6%
